# This is a sample that favours compounds with a hit; in the whole collection about 17% have one here.
# TDP1 inh: qHTS Assay for Inhibitors of Tyrosyl-DNA Phosphodiesterase (TDP1). Tyrosyl-DNA phosphodiesterase 1 (Homo sapiens), Q9NUW8. recombinant TDP1, AlphaScreen DNA substrate cleavage. Potency, µM (top dose mostly 130 µM), for the others: top-dose activity change, negative = inhibition, actives largely listed as inhibitors. 0.28% of 350,000 active. AID 485290, 2010; further: on the % scale 0 is the no-effect control and ±100 the full control effect; nearly all actives have a fitted effect of over 40% in size
#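 Recombinant E. coli-expressed Tdp1 (1 nM) preincubated with compound 15 min at RT, then 5'-biotin/3'-phosphotyrosine-FITC DNA substrate (15 nM) added for 5 min. AlphaScreen beads (10 ug/ml) added, 10 min RT; tyrosine-FITC cleavage read as signal loss.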
# TDP1 cell CPT: qHTS for Inhibitors of human tyrosyl-DNA phosphodiesterase 1 (TDP1): qHTS in cells in presence of CPT; chicken DT40 Tdp1-/-;hTDP1 cells + 20 nM CPT, ATP luminescence, 48 h; 12% of 420,000 active; Potency, µM (doses to about 46.2 µM), for the others: at the top dose activity change, negative = growth inhibition, hits mostly inhibitors; AID 686979, 2013; further: on the % scale 0 is the no-effect control and ±100 the full control effect; nearly all actives have a fitted effect of over 55% in size
#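 Cell growth measured by CellTiter-Glo luminescence after a minimum 48 h, 37 C compound exposure with 20 nM CPT in Tdp1-knockout DT40 cells stably expressing hTDP1, seeded 400/well; qHTS titration format.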
# TDP1 cell noCPT: qHTS for Inhibitors of human tyrosyl-DNA phosphodiesterase 1 (TDP1): qHTS in cells in absence of CPT; DT40 Tdp1-/- hTDP1 cells, no CPT, ATP luminescence, 48 h; Potency, µM (highest dose often 46.2 µM), for inactives: at the top dose activity change, negative = growth inhibition, actives largely listed as inhibitors; 15% of 420,000 active; further: on the % scale 0 is the no-effect control and ±100 the full control effect; nearly all actives have a fitted effect of over 55% in size
#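 Growth of hTDP1-complemented DT40 Tdp1-knockout cells is measured by ATP luminescence after at least 48 hr compound exposure at 37 °C, with DMSO substituting for the 20 nM CPT used in the parallel screen.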
# ClpP mod: qHTS Assay for Activators of ClpP. ATP-dependent Clp protease proteolytic subunit (Bacillus subtilis (strain 168)), P80244. purified B. subtilis ClpP, FRET peptide cleavage, 20 min. Potency, µM (series often up to 57.5 µM), inactives show top-dose activity change, negative = active. 1.9% of 340,000 active. AID 651965, 2013; active means well fitted falling curve with a large enough effect; inconclusive means small, poorly fitted or top-dose-only effect; inactive means no such curve, though single readings can be large or run the other way; further: the source files actives as falling curves though it sought activators and does not explain the sign; nearly all actives have a fitted effect of over 65% in size
# Target sequence (P80244 whole entry, looked up): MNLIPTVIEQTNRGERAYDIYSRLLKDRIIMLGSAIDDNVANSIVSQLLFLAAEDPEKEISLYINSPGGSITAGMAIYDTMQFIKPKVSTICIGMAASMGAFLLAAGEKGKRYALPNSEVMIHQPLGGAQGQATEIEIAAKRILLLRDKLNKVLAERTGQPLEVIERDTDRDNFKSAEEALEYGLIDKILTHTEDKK
#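 ClpP 10 microg/mL final, pH 8 Tris/KCl buffer with BSA, glycerol, Tween-20; compound pinned in; FRET-FV substrate; RT 20 min; Ex320/Em430; ΔFRET vs ADEP 5.8 microM, DMSO, no enzyme.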
# Numbers without * were called inactive; u = inconclusive; x = no result given; [ ] = remark or other dose. Unless noted, the call rests on the fitted dose curve; in most records, active means well fitted curve in the direction sought with a large enough effect; inconclusive means small, poorly fitted or top-dose-only effect, or another doubt; inactive means no such curve, though single readings can be large; an effect the other way counts as inactive or inconclusive. Potency means the concentration at half of the fitted maximal effect.
SMILES,TDP1 inh,TDP1 cell CPT,TDP1 cell noCPT,ClpP mod
C/C(=N\NC(=O)C1CC1c1ccccc1)c1cccc([N+](=O)[O-])c1 (stereo not drawn),2.0%,u,u,0.1%
O=C(COc1ccc(Cl)cc1)NNC(=O)c1ccccn1,8.6%,u,u,0.8%
COc1ccc(C(C(=O)NC2CCCCC2)N(C(=O)CCl)c2ccc(C)cc2)cc1 (stereo not drawn),-7.9%,1.84µM*,1.64µM*,-8.3%
Oc1ccc(Cl)c2cccnc12,10.6%,1.84µM*,1.84µM*,-2.8%
Cc1cc(C)cc(NC(=O)CSc2nc3c(oc4ccccc43)c(=O)n2-c2ccccc2)c1,3.2%,-16.0%,u,-5.8%
Cc1ccc(-c2nnc(-c3cccc(NC(=O)c4cccs4)c3)o2)cc1,u,u,23.1µM*,71.4%
O=C(N/N=C/c1cccnc1)/C(=C\c1cccs1)NC(=O)c1ccccc1,0.0%,-2.7%,-20.1%,0.2%
CCCCCn1c(=O)[nH]c2cc(C(=O)NCCCN3CCCCC3CC)ccc2c1=O (stereo not drawn),-1.4%,u,u,x
Cc1nc(NCCO)c2nc(-c3ccccc3)n(CCCN(C)C)c2n1,7.5%,x,x,x
CC(C)(C)c1nc2ccccc2c2nnc(SCC(=O)Nc3nc4ccccc4s3)n12,3.2%,u,u,6.0%
CCN(CC)CCn1c2c(c(SCC(=O)Nc3nccs3)nc1=O)CCCC2,0.0%,1.8%,-6.1%,-5.8%
CCOC(=O)c1c(NC(=O)Cn2c(C)nc3ccccc32)sc2c1CCC2,6.2%,20.6µM*,11.6µM*,10.2%
Clc1nssc1=Nc1ccccc1,8.6%,16.4µM*,14.6µM*,-2.8%
O=C(NCCO)c1ccc(-c2cnc3cccnn23)cc1,x,u,-27.2%,4.6%
O=C(COC(=O)c1ccccc1N1C(=O)C2C3CCC(C3)C2C1=O)c1ccccc1 (stereo not drawn),5.5%,9.9%,6.3%,-1.8%
C=CCc1cc(Cl)ccc1OCCOCCNC(C)CC (stereo not drawn),x,u,u,-0.6%
O=C(O)c1ccc(/C=N/NC(=O)c2cc(-c3cccs3)nc3ccccc23)cc1,2.8%,u,11.6µM*,u
CCS(=O)(=O)N1Cc2ccccc2CC1C(=O)Nc1nc(C)cs1 (stereo not drawn),2.6%,-1.4%,u,x
COc1cc2nc(CC(O)c3nc4cc(OC)c(OC)cc4[nH]3)[nH]c2cc1OC (stereo not drawn),x,7.08µM*,6.31µM*,-10.8%
O=C(c1cc(-c2ccccc2)on1)N1CCOc2ccc(CN3CCOCC3)cc2C1,x,14.5%[9.04 µM],u,x
CC(=O)Nc1ccc(NC(=O)C2Cc3c(-c4cccc(F)c4)ccnc3O2)cc1 (stereo not drawn),x,-3.9%,-23.8%,-0.4%
Cc1ccc(S(=O)(=O)N2CCOCC2)cc1C(=O)Nc1nc(-c2ccccn2)cs1,1.9%,5.17µM*,4.11µM*,-0.8%
COc1cc(-c2coc3c(C(=O)Nc4ccc(C(C)C)cc4)cccc23)ccc1O,x,u,20.6µM*,-12.2%
CCOC(=O)Cn1nnnc1CN(Cc1cccs1)Cc1cc2cc(C)cc(C)c2[nH]c1=O,5.0%,20.6µM*,14.6µM*,u
COc1ccc(C(C)=O)cc1CSc1nnc(Nc2ccc(C)cc2)s1,2.7%,u,23.1µM*,-0.6%
SMILES,TDP1 inh,TDP1 cell CPT,TDP1 cell noCPT,ClpP mod
NC(=S)NN=C1c2ccccc2-c2ccccc21,x,5.17µM*,2.91µM*,2.2%
COc1ccc(-c2cc(C(F)(F)F)c(C#N)c(SCC(=O)O)n2)cc1OC,-2.8%,x,x,x
Cc1ccc(CNC(=O)c2ccc(CSCc3ccccc3C)o2)cc1,-2.6%,u,u,-1.1%
Cc1ccc(CSc2nc3ccc(NC(=O)COc4ccccc4F)cc3s2)cc1,1.6%,-29.3%,-26.9%,-11.0%
CC(C)c1cc(NCCCN2CCOCC2)n2c(nc3ccccc32)c1C#N,2.5%,-24.3%,-13.5%,28.2µM*
CC(C)Oc1cc(F)ccc1-c1cc(C(=O)NCC2CCCCC2)[nH]n1,x,-21.7%,u,0.7%
CC(C)(C)OC(=O)NCCCCCNC(=O)c1[nH]cnc1C(=O)Nc1ccc(Cl)cc1,-0.4%,u,14.6µM*,-11.5%
CCN(CC)C(=O)C1CCCN(c2ccc([N+](=O)[O-])cc2/C=N/NC(=O)c2cccc([N+](=O)[O-])c2)C1 (stereo not drawn),4.0%,20.6µM*,u,0.9%
CCOC(=O)c1[nH]c(C=O)c(C(=O)OCC)c1C,2.8%,0.651µM*,0.651µM*,x
CCOC(=O)c1ccc(Nc2cc(-c3ccccc3)nc(C)n2)cc1,-3.6%,-29.3%,u,-23.1%
Cc1cc(C)nc(N2CCCC(C(=O)NCc3ccccc3F)C2)n1 (stereo not drawn),4.8%,0.4%,3.1%,-21.4%
CC1CCN(S(=O)(=O)c2ccc(C(=O)Nc3nnc(C4CC4)o3)cc2)CC1,5.1%,18.4µM*,u,1.6%
COc1ccc(-c2c3c(=O)n(C)c(=O)n(C)c3cn2C2CCCCC2)cc1,9.3%,u,u,15.8µM*
CC(CN1CCCC1)OC(=O)c1ccc(Br)cc1 (stereo not drawn),x,9.3%,u,1.6%
COC(=O)c1[nH]c2c(c1C)C(=O)CC(c1ccccc1)C2 (stereo not drawn),1.1%,1.3µM*,1.3µM*,-0.9%
COc1ccc(N2CCN(C(=O)C3CCN(C(=O)c4cccc(Cl)c4)CC3)CC2)cc1,0.9%,u,u,x
CCOC(=O)N1CCN(Cc2nc3cc(NC(=O)c4ccc(OC)cc4)ccc3n2C(C)C)CC1,-0.5%,4.11µM*,u,-2.0%
COc1ccc(-n2c(O)c(/C=N/NS(=O)(=O)c3ccc(C)cc3)c3ccccc3c2=O)cc1OC,7.7%,18.4µM*,16.4µM*,0.2%
C[C@H](CO)N1C[C@H](C)[C@@H](CN(C)S(=O)(=O)c2ccc(F)cc2)Oc2c(NS(=O)(=O)c3ccc(F)cc3)cccc2C1=O,1.6%,u,-28.7%,-1.5%
COc1ccc(C2(CNC(=O)c3cccs3)CCOCC2)cc1,2.7%,2.4%,-4.1%,0.0%
Cc1c(C(=O)N2CCC(N3CCSCC3)CC2)oc2c(F)cccc12,3.8%,u,-20.1%,1.8%
O=C(N[C@@H](Cc1ccccc1)C(=O)NCc1ccc(F)cc1)C1CCNCC1,3.7%,-0.7%,6.5%,-0.7%
Cc1cc(C)c(NC(=O)c2cccc3c2C(=O)N(C2CCCCC2)C3)c(C)c1,1.9%,u,16.4µM*,-1.7%
COc1ccc(CN2CCNC(=O)C2CC(=O)N(C)CCC2CCOCC2)c(OC)c1 (stereo not drawn),3.4%,-1.7%,17.4%,2.6%
